# Test results from the supplement of paper PMC12636033.
# ± gives the standard deviation of the averaged measurements. The full ranking holds about 33,000 sequences; the median of “E-score (rank enrichment, -0.5 to 0.5)” is about -0.0043, and the highest 2% start at about 0.24. The sample holds the highest values, similar sequences and a random draw of the others, so the mix is not that of the screen.
# Tested on: 2Sp-muMax20 (muMax20 with two 2,6-bis(methyl)pyridine Cys staples)
# Test: PBM 8-mer E-score (E-score (rank enrichment, -0.5 to 0.5)); higher = stronger preferential binding
# Method: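 Protein binding microarray (universal PBM chip covering all 10-mers in fixed probe flanks) with chemically synthesized human Max(13-93) bHLH-LZ analogs (not full-length Max) bearing noncanonical residues (hArg, Tha, Aib, Nle at 65) and aromatic Cys staples. Read-out per 8-mer (and its reverse complement): E-score (rank-based enrichment, -0.5 to 0.5) and Z-score of median probe intensity.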
row,Sequence,PBM 8-mer E-score
1,CAAGCTGA,0.0436 ± 0.058
2,AAATGCTG,0.0946 ± 0.018
3,CCGCGCGA,-0.0339 ± 0.029
4,TTGTACAA,0.331 ± 0.11
5,CCTTTAAC,-0.0714 ± 0.012
6,CCACATAA,0.0944 ± 0.027
7,ATGTAGAG,0.0603 ± 0.063
8,CCATTATA,0.257 ± 0.045
9,CCATCATA,0.153 ± 0.082
10,AACGCGTC,-0.0413 ± 0.045
11,CAGGGGGA,0.00992 ± 0.059
12,GTCCTGCA,-0.0516 ± 0.027
13,GTACACTA,-0.172 ± 0.087
14,CCCCTTTA,0.1759 ± 0.0016
15,AAAATGAA,0.135 ± 0.0098
16,CACATATG,0.112 ± 0.013
17,CACGCGGG,0.187 ± 0.091
18,GCACGTCC,-0.107 ± 0.035
19,CTTTTTCA,0.0855 ± 0.061
20,CGAATGCA,0.32 ± 0.04
21,AAATAACG,0.289 ± 0.022
22,ACATGTTA,0.3172 ± 0.0015
23,TAAATGCA,0.238 ± 0.1
24,ACGTGTTA,0.352 ± 0.0043

row,Sequence,PBM 8-mer E-score
1,GCCGCCCC,0.0266 ± 0.044
2,GTGTAATA,0.162 ± 0.042
3,CCCATAGA,0.11 ± 0.015
4,AACAAATT,0.265 ± 0.0042
5,ACGTTGAA,0.123 ± 0.036
6,CTTATAAG,0.0331 ± 0.11
7,CCCATGCG,0.0929 ± 0.051
8,GATTGATA,0.115 ± 0.015
9,CGCGTGAG,0.219 ± 0.012
10,ACTTGAAG,0.186 ± 0.027
11,GCTAACAA,-0.0747 ± 0.062
12,CGCTGGAG,-0.172 ± 0.023
13,AACGGCCT,0.275 ± 0.0083
14,GTATTTTA,0.0916 ± 0.055
15,CTCTATCA,-0.0317 ± 0.017
16,AAAGGGCT,-0.0325 ± 0.13
17,AAATGTAT,0.0866 ± 0.053
18,CACTATAC,0.25 ± 0.013
19,AGGGACCT,-0.13 ± 0.0014
20,ATATGTGG,0.218 ± 0.032
21,CTCATGAG,0.319 ± 0.028
22,ATAATTAT,0.274 ± 0.062
23,CGGTAACC,-0.288 ± 0.086
24,AGGATTTG,-0.0789 ± 0.0065

row,Sequence,PBM 8-mer E-score
1,CGAGTAAC,-0.108 ± 0.036
2,AAAGTATA,0.236 ± 0.03
3,GACGCGAC,-0.108 ± 0.084
4,CCGCTTGC,-0.142 ± 0.036
5,CGAAGAAA,0.223 ± 0.059
6,AAACTTGA,0.17 ± 0.089
7,CGCGCCAC,0.0139 ± 0.054
8,AATATCAC,0.189 ± 0.038
9,CACGCAAC,-0.0734 ± 0.013
10,GCTGCTGA,-0.206 ± 0.048
11,GATTCAAA,0.0206 ± 0.051
12,ATTTTGTG,0.0633 ± 0.081
13,AAAATGGG,-0.206 ± 0.0038
14,ATAAAACG,0.145 ± 0.057
15,CACCTGAC,0.0247 ± 0.0091
16,CTACGACA,-0.0631 ± 0.043
17,ATAACTTA,0.14 ± 0.043
18,TATGAATA,0.169 ± 0.078
19,ATCAATTC,0.159 ± 0.024
20,ACCATGCT,0.211 ± 0.0076
21,ACACAATA,0.247 ± 0.029
22,AATTGGGT,0.2483 ± 0.0021
23,AATGATAA,0.0232 ± 0.082
24,CCTTATGC,0.0835 ± 0.078

row,Sequence,PBM 8-mer E-score
1,CACGGCGC,-0.0163 ± 0.17
2,AGCAAGAT,-0.0742 ± 0.058
3,CTATGTAA,0.00312 ± 0.013
4,ATTACAGC,-0.033 ± 0.008
5,CTATCATA,0.185 ± 0.013
6,GATGCCCC,-0.0212 ± 0.099
7,GTCCCCAC,0.021 ± 0.043
8,CCCCCCTA,-0.112 ± 0.073
9,CGGTATCA,-0.1599 ± 0.00081
10,ATACCCAC,0.197 ± 0.059
11,ATAATTTA,0.284 ± 0.12
12,ATTCGCCC,0.0547 ± 0.0036
13,AAGGTATG,0.149 ± 0.056
14,CTGTATTA,0.141 ± 0.0065
15,ATCACCAT,0.103 ± 0.052
16,CTGCATTA,0.107 ± 0.025
17,GGGCGTCA,0.12 ± 0.063
18,ACGGGACC,-0.245 ± 0.039
19,AATGATAG,0.176 ± 0.039
20,CGCGTGAC,0.286 ± 0.036
21,ACCCGCCC,0.3697 ± 0.0017
22,CCTATCCA,-0.0745 ± 0.015
